Screens: PubChem, The Scripps Research Institute Molecular Screening Center
Hits are enriched below; roughly 4.1% of the tested compounds scored in any of these assays.
DAX1 inh-1: DAX1 (NR0B1) inhibition, primary screen; HEK293T StAR-luciferase reporter, SF-1/DAX-1 repression relief; inhibition, % at 6.8 µM; hit rate 1.1% among 370,000; AID 652010;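 active means inhibition above the mean over all tested compounds plus 3 SD, cut at about 3.6% in these data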;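 further: 0% = DAX-1 cells with DMSO and 100% = cells lacking DAX-1 with DMSO; higher inhibition means more luminescence from relief of DAX-1 repression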
hgDAF12 agonist: agonists of H. glycines DAF-12 nuclear receptor | HEK293 GAL4-hgDAF12 UAS-luciferase reporter, agonist luminescence; normalized to butyrate control | activation, % at 6.8 µM | hit rate 1.8% among 370,000;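 active means activation above a cutoff set at the mean of all screened compounds plus 3 SD, cut at about 10% in these data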;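 further: 0% = DMSO wells and 100% = sodium butyrate wells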
DAX1 inh-2: NR0B1 (DAX1) inhibition | P51843 | HEK293 Gal4-DAX1 luciferase reporter, luminescence | inhibition, % at 6.75 µM | hit rate 0.99% among 340,000;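 active means inhibition above the mean over all tested compounds plus 3 SD, cut at about 4.2% in these data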;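 further: 0% = DAX1-transfected cells with DMSO and 100% = empty-vector control cells with DMSO; inhibition shows as a rise in luminescence from relieved DAX1 repression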
Target sequence (P51843 207-470 limits assumed): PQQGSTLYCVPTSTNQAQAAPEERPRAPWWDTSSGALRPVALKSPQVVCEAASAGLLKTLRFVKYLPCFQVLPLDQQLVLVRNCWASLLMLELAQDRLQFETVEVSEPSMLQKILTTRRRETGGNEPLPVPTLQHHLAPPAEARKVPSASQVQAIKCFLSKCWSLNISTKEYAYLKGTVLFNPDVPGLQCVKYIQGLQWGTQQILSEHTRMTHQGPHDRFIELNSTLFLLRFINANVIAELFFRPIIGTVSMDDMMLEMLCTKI
ssDAF-12 act: activates DAF-12 receptor from parasite S. stercoralis | HEK293 ssDAF-12/GRIP1 lit1-tk-luc reporter, luminescence; % of 3 µM dafachronic acid response | activation, % at 6.8 µM | hit rate 1% among 370,000 | AID 652126;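 active means activation above the mean over all tested compounds plus 3 SD, cut at about 0.9% in these data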;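 further: 0% = DMSO-only wells and 100% = 3 µM delta7-dafachronic acid wells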
hcDAF-12 act: activators of H. contortus DAF-12 nuclear receptor; HEK293 hcDAF-12 lit1-tk-luc reporter, luminescence; 0% DMSO, 100% Δ7-dafachronic acid; activation, % at 6.8 µM; hit rate 1.4% among 370,000;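 active means activation above the mean of all tested compounds plus 3 SD, cut at about 5.5% in these data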;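 further: 100% = response to 3 µM Δ7-dafachronic acid high control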
hgDAF12 ag: hgDAF-12 agonism, confirmation assay; activation, % at 6.8 µM; hit rate 80% among 3,300; shares compounds with hgDAF12 agonist; HEK293 GAL4-hgDAF12 luciferase reporter, agonist mode; percent of butyrate response;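 active means mean activation over triplicate wells above the hit cutoff derived from the earlier primary screen, cut at about 11% in these data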;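 further: 0% = DMSO low control and 100% = 2 mM sodium butyrate high control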
LXRb DAF12 ctr: counter-screen for DAF-12 agonists: agonists of human LXR-beta. HEK293 Gal4-LXR luciferase reporter, 24 h. 3,300 tested, under 10 active. activation, % at 6.8 µM. shares compounds with hgDAF12 agonist;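 active means mean activation of the triplicate above a set limit carried over from the primary screen, none filed active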
* hit, by the source's call; . = no result given.

SMILES	DAX1 inh-1	hgDAF12 agonist	DAX1 inh-2	ssDAF-12 act	hcDAF-12 act	hgDAF12 ag	LXRb DAF12 ctr
CN(C)/C=C(\C#N)C(=O)Nc1ccc(F)cc1	2	6	1	-1	1	.	.
COc1ccccc1C(C(C(=O)c1ccccc1)N1CCOCC1)N1CCOCC1 (centres undefined)	0	14*	0	0	2	0	0
Nc1c(C(=O)Nc2ccccc2)sc2nc(N3CCOCC3)c3c(c12)CCCC3	3.8*	15*	0	1	2	5	0
Nc1ccc2cc3ccc(N)cc3nc2c1	-2	28*	.	1.7*	32*	6	0
N=C1C(=O)OCC1c1ccccc1NC(=O)c1ccc(F)cc1 (centres undefined)	0	-1	1	0	0	.	.
C/C(=N\Nc1nccnc1Cl)c1ccc(Br)cc1	2	17*	1	0	5.8*	6	0
Cc1ccc(NC(=O)Nc2ccc(F)cc2)cc1Cl	0	15*	0	0	2	11*	0
COc1ccccc1-c1cc(C(=O)N2CCOCC2)no1	2	17*	3	0	3	12*	0
Cc1cccc(NC(=O)COc2ccc(Br)cc2/C=N/O)c1	3	15*	1	0	5	11*	0
C=CCN1[C@H](Cc2ccccc2)COc2cccc(N3CCSCC3)c2S1(=O)=O	-1	-2	.	-1	0	.	.
O=C(Nc1ccc2ccccc2n1)C1CCCCC1	2	15*	.	0	2	16*	1
O=C(Nc1ccc(N2CCOCC2)c(Cl)c1)c1cccc(F)c1	2	14*	1	0	4	16*	1
CN(C)c1ccc(-c2csc(C(O)c3ccc(F)cc3)n2)cc1 (centres undefined)	3	9	.	0	4	.	.
CC(C)CN1C[C@@H]2CSCCS(=O)(=O)N2C1=O	-2	-1	.	0	0	.	.
COc1ccc(/C=C/c2nc3ccccc3n2Cc2ccccc2OC)cc1	4.4*	16*	3	0	5	12*	1
Cc1csc(NC(=S)NC(=O)c2ccccc2)n1	1	16*	3	0	5	16*	1
O=C(CCc1nnc(C2(c3ccc(Cl)cc3)CCC2)o1)NC1CC1	-1	1	0	-2	0	.	.
O=C(N1CCCC1)n1ncc(-c2ccc(-c3ccccc3)cc2)n1	.	9	.	-1	1	.	.
Cc1nn2cc(-c3ccc(Cl)cc3)nc2s1	3.9*	14*	2	0	5	16*	1
Cc1ccc(CNC(=O)O[C@H]2CC[C@@]34CCCN3C(=O)CCC[C@H]4C2)o1	.	-3	.	-2	-1	.	.
CCOC(=O)c1ccc(NCc2nc3ccccc3[nH]2)cc1	3	15*	1	0	5	5	0
CCCCOCCCNC(=O)C[C@H]1C[C@@]2(C(=O)OC)C(=C[C@H](C(C)(C)C)O[C@@H]2C)N(Cc2cccc3ccccc23)C1=O	-1	-2	.	-2	-2	.	.
Cc1cccc(S(=O)(=O)Nc2ccc(-c3nc4ccc(C)cc4s3)cc2)c1	4.2*	22*	3	0	5	21*	1
COc1ccc(N2CCN(CCCNC(=O)c3ccc(CS(=O)(=O)c4ccc(OC)cc4)o3)CC2)cc1	-1	-1	-1	-1	-1	.	.
Cc1ccccc1NC(=O)n1ncc2cc(Cl)ccc21	0	0	-1	-1	-2	.	.
SMILES	DAX1 inh-1	hgDAF12 agonist	DAX1 inh-2	ssDAF-12 act	hcDAF-12 act	hgDAF12 ag	LXRb DAF12 ctr
O=C(Nc1ccccc1)O/N=C(\c1ccccc1)c1ccccn1	1	16*	0	-1	0	2	0
COc1cccc(O[C@H]2C=C[C@@H](c3ccccc3)O[C@@H]2CO)c1	-1	0	.	-2	0	.	.
COc1ccc(N2C(=O)c3ccccc3NC23CCCC3)cc1	4.5*	14*	0	0	4	9	0
CC(=O)Nc1ccc(N=Nc2ccccc2)cc1	4.2*	16*	2	-1	5	15*	1
Cn1cccc1C(=O)N1CCN(S(=O)(=O)c2ccccc2F)CC1	-1	1	.	-2	-2	.	.
COC(=O)[C@H]1C[C@@]2(N3CCCC3)c3ccccc3N(C(=O)OC(C)(C)C)[C@H]2N1C(=O)OC(C)(C)C	0	0	.	-1	-2	.	.
COC(=O)C12C=C3CC(C4CC4)=C3C(=O)N1Cc1[nH]c3ccccc3c1C2 (centres undefined)	-2	0	.	0	4	.	.
COc1ccc(Oc2c(Cl)cnn(C3c4ccccc4-c4ccccc43)c2=O)cc1	-2	-1	.	-1	-1	.	.
COC(=O)[C@H](C(C)C)N(CCCc1cn(Cc2ccccc2)nn1)S(=O)(=O)c1ccccc1Br	-3	-5	.	-2	-4	.	.
O=C(c1cccs1)N1CCc2ccccc21	2	8	2	0	1	.	.
O=C(N/N=C/c1ccccn1)c1cc(-c2ccc3ccccc3c2)n[nH]1	3	22*	1	0	5	1	0
COC(=O)[C@]1(Cc2ccccc2)NC=C(C(=O)c2ccc(F)cc2)[C@@H]1c1ccccc1	0	1	.	-1	-1	.	.
Cc1ccc(C(=O)c2coc3ccc(O)c(Cl)c23)cc1	3	17*	6.5*	0	4	13*	0
CN(C)c1ccc(NC(=O)/C=C/c2ccccc2Cl)cc1	2	18*	0	-1	4	14*	1
COc1cccc(NC(=O)Nc2ccc(C(C)(C)C)cc2)c1	1	18*	0	-1	3	11*	0
c1ccc2c(-c3nc(-c4ccncc4)no3)cccc2c1	0	3	1	-1	1	.	.
O=C(N[C@H](C(=O)N1CCC[C@H]1C(=O)NCCc1ccccc1Cl)C1CCCCC1)c1cccs1	1	0	.	-1	-2	.	.
O=c1c2c(nc3cc(-c4ccc(Br)cc4)[nH]n13)CCCC2	3.7*	14*	6.3*	1.4*	1	20*	1
OC(CN1CCOCC1)Cn1c2ccccc2c2ccccc21 (centres undefined)	0	0	-1	0	-2	.	.
Cc1ccc(NC(=O)c2cc3c(s2)CCCC3)cc1	4.2*	19*	6.6*	0	5	17*	1
Cn1cccc1C(=O)N1CCN(S(=O)(=O)c2cccc3ccccc23)CC1	0	-1	.	-1	-2	.	.
Cc1cccc(-c2cnn(-c3ccccc3)c2N)c1	1	6	2	-1	4	.	.
